# Screening data (PubChem BioAssay)
# L3MBTL1 block – L3MBTL1 (human) inhibition | 230,000 tested, 0.66% active | Q9Y468 | Potency, µM (series often up to 57.1 µM), inactives show at the top dose activity, negative = inhibition, actives largely listed as inhibitors | AlphaScreen L3MBTL1–H3K9me1 peptide binding; also: % is scaled to controls: 0 for no effect and ±100 for the full control effect; nearly all actives have a fitted effect of over 60% in size
#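 L3MBTL1 (50 nM) pre-complexed 30 min with biotinylated H3(1-15)K9me1 peptide (75 nM), then compounds added for 30 min at room temperature; AlphaScreen streptavidin donor/nickel chelate acceptor beads (10 ug/mL final) read after 30 min dark incubation.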
# G9a inh – G9a (human) methyltransferase inhibition | Q96KQ7 | G9a H3K9 monomethylation, AlphaScreen, 2 h | 350,000 tested, 8.8% active | Potency, µM (series often up to 102 µM), for inactives: top-dose activity, negative = inhibition, most hits filed as inhibitors; also: % is scaled to controls: 0 for no effect and ±100 for the full control effect; nearly all actives have a fitted effect of over 75% in size
#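 G9a (20 nM) preincubated 15 min RT with compounds, then 500 nM biotinylated H3K9 peptide and 20 uM SAM added; 2 h RT reaction. Monomethyl-H3K9 product detected by AlphaScreen with anti-H3K9me1 antibody, streptavidin donor and anti-rabbit IgG acceptor beads.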
# JMJD2A Tudor inh – inhibitors of human JMJD2A Tudor domain; AlphaScreen JMJD2A-Tudor / H3K4me3 peptide binding; Potency, µM (series often up to 114 µM), for inactives: at the top dose activity change, negative = inhibition, usual class: inhibitors; 390,000 tested, 4.4% active; also: % is scaled to controls: 0 for no effect and ±100 for the full control effect; nearly all actives have a fitted effect of over 50% in size
# Target sequence (O75164 whole entry, looked up, the tested form may be a part): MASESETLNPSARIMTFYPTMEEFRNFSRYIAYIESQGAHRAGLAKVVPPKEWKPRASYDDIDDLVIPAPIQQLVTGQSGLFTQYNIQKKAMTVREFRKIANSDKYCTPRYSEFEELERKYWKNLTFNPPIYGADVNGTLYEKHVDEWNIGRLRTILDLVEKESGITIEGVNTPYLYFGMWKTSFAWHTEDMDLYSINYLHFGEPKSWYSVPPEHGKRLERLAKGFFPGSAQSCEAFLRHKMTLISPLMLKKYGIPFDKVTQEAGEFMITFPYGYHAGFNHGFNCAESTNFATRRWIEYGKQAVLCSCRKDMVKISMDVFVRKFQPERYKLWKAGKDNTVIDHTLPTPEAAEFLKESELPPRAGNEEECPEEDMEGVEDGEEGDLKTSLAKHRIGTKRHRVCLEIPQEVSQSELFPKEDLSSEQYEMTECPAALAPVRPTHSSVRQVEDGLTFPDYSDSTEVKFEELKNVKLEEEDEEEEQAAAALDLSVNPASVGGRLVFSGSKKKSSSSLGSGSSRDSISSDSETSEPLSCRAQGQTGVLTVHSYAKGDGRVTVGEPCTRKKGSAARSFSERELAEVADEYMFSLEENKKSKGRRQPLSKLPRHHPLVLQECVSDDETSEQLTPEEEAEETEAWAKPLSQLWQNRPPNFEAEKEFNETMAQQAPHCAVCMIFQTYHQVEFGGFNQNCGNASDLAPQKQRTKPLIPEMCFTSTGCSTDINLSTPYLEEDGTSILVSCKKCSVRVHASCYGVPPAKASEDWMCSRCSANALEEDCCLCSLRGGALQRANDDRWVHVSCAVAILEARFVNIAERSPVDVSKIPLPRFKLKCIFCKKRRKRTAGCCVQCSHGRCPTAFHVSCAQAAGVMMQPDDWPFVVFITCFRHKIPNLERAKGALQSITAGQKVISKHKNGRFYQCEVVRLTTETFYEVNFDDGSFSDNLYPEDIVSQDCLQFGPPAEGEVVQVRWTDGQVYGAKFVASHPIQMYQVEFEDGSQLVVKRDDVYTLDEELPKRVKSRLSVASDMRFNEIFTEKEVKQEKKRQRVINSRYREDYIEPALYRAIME
# BAZ2B inh – BAZ2B (human) inhibition. Q9UIF8. AlphaScreen BAZ2B-H3K14Ac peptide displacement. Potency, µM (series often up to 114 µM), inactives show at the highest dose activity change, negative = inhibition, actives largely listed as inhibitors. 360,000 tested, 4.4% active. AID 504333; also: % is scaled to controls: 0 for no effect and ±100 for the full control effect; nearly all actives have a fitted effect of over 60% in size
#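 AlphaScreen luminescence quantifies BAZ2B engagement of H3K14Ac peptide; the protein and biotinylated peptide are both at 50 nM final, buffer PBS pH 7.4 with 0.01% Tween-20, all steps at room temperature.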
# HP1b chromo inh – HP1-beta chromodomain-methylated histone interaction inhibition. AlphaScreen HP1-beta / biotin-H3K9me3 peptide binding. 390,000 tested, 0.56% active. Potency, µM (top dose mostly 114 µM), without a hit: top-dose activity change, negative = inhibition, most hits filed as inhibitors. P83916; also: nearly all actives have a fitted effect of over 70% in size
#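 Compound inhibition of the preformed complex between 50 nM HP1-beta and 50 nM biotinylated H3K9me3 peptide was read by AlphaScreen. Buffer was PBS pH 7.4 with 0.01% Tween-20. Incubations ran 30 min at room temperature, with 10 ug/mL donor/acceptor beads.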
# Sfp PPTase inh – inhibitors of Bacillus subtilis Sfp phosphopantetheinyl transferase | Q9F4F7 | Biochemical Sfp PPTase activity, qHTS | Potency, µM, for the others: largest response in the series, negative = inhibition, most hits filed as inhibitors | 310,000 tested, 3.5% active;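 also: the enzyme is Sfp with the accession as filed and its product quenches rhodamine fluorescence; 0% = enzyme reaction without inhibitor and -100% = no enzyme wells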
#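 Reaction rates are the 30-min fluorescence difference (ex 525, em 598 nm) in wells containing 15 nM Sfp, 5 uM rhodamine-CoA and 12.5 uM BHQ-2-YbbR at pH 7.6 with 10 mM MgCl2.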
# * = called active by the depositor; ? = inconclusive; · = not tested or not shown; ! = not active in a repeat; [ ] = remark or other dose. A selection: hits, their analogues and other compounds. The true share with any hit is near 12%. Calls follow the shape of the dose curve; as a rule, active = well fitted curve in the direction sought with a large enough effect; inconclusive = small, poorly fitted or top-dose-only effect, or another doubt; inactive = no such curve, though single readings can be large; an effect the other way counts as inactive or inconclusive. Potency is read from the fitted curve at half-maximal effect.
SMILES,L3MBTL1 block,G9a inh,JMJD2A Tudor inh,BAZ2B inh,HP1b chromo inh,Sfp PPTase inh
COc1ccc2c(c1)c1nnc(SCCN3CCOCC3)nc1n2C,·,·,-14%,·,16%,·
O=C1OCC2=C1C(c1ccc(F)cc1)CC(=O)N2c1ccccc1 (stereo not drawn),-45%,31%,·,9%,·,3%
CC(=O)c1ccc(NC(=S)Nc2ccc3cn[nH]c3c2)cc1,-8%,45µM*,-31%[57.1 µM],-12%,-4%,32µM*
Cc1cccc(C)c1NC(=O)CC(NCc1ccco1)C(=O)O (stereo not drawn),-5%,-40%[12.7 µM],20µM*,-34%,13%,-27%
NC(=O)c1sc2nc(-c3ccccc3)c3c(c2c1N)CCCC3,·,?,-5%,?,67%,40µM*
O=C(CN1CCN(Cc2ccccc2)CC1)c1c[nH]c2ccccc12,-1%,40µM*,2%[11.4 µM],-5%,55%,1%
CCOc1ccc(CC(=O)OCN2C(=O)c3ccccc3C2=O)cc1,17%,40µM*,-3%,-3%,23%,89µM*
C=CCc1ccccc1OCCn1ccnc1,0%,8.9µM*,-91%[57.1 µM],50µM*,?,-5%
c1coc(C2=NC(c3ccco3)C(c3ccco3)N2)c1 (stereo not drawn),·,·,-17%,·,9%,·
Cc1cccc(OCCSc2nnc(-c3ccoc3C)n2C)c1,3%,?,-16%,-33%,27%,-1%
CC(=O)NC(c1ccc(Cl)cc1)c1c(O)ccc2ccc(O)cc12 (stereo not drawn),-16%,40µM*,-34%,-27%,4%,10%
O=C(Oc1coc(CSc2ncccn2)cc1=O)c1cccc([N+](=O)[O-])c1,·,56µM*,-22%,-39%,41%,-1%
O=C(NC(=S)NNC(=O)c1ccccc1O)c1cccs1,·,-16%,45µM*,?,-27%,18%
CCCCN(CC)C(=O)CSc1nc2ccccc2c(=O)n1Cc1ccco1,·,-5%[59 µM],-25%,-4%,33%,·
COc1ccc(/C=N/Nc2nc(C(=O)O)cs2)cc1,?,40µM*,?,45µM*,34%,?
COc1ccc(CNC(=O)CCc2c(C)nc3c4cccnc4nn3c2C)cc1,·,18%[59 µM],-27%,-14%,50%,·
Cc1n[nH]c(=O)c2c(NC(=O)CSc3nnnn3-c3ccccc3)oc(C)c12,5%,45µM*,?,-30%,24%,·
COc1ccc(/C=C(\NC(=O)c2ccco2)C(=O)NC(Cc2ccccc2)C(=O)O)cc1 (stereo not drawn),·,-37%,-14%,1%,11%,2%
O=C(O)CCC1(c2ccccc2)NC(=O)NC1=O (stereo not drawn),3%,?,6%,-4%,28%,27%
Cc1cccc(NC(=S)NC(NC(=O)c2ccco2)C(Cl)(Cl)Cl)c1 (stereo not drawn),·,14µM*,-3%,-28%,30%,3%
CC(C)C[C@@H](CN)NC(=O)c1nc[nH]c1C(=O)N[C@@H](C)C(=O)CNC[C@H](CC(C)C)NC(=O)c1nc[nH]c1C(=O)N[C@@H](Cc1ccccc1)C(=O)O,·,·,79µM*,·,48%,·
COc1cc(CNCCc2ccccc2)cc(Cl)c1OCc1ccccc1,26%,-40%,11%,-1%,36%,32µM*
COC(=O)C1(C(=O)OC)CC2=CCC3C(=O)N(c4ccccc4)C(=O)C3C2Cc2ccccc2[C@@H]1C[N+](=O)[O-] (stereo partly drawn),·,·,·,·,·,4%
O=C(O)/C=C/C(=O)NNc1ncnc2ccccc12,·,29%[12.7 µM],-10%,-17%,29%,56µM*
FC(F)(F)c1nc(=S)c2ccccc2[nH]1,·,67%,50µM*,8%,?,20µM*
SMILES,L3MBTL1 block,G9a inh,JMJD2A Tudor inh,BAZ2B inh,HP1b chromo inh,Sfp PPTase inh
CCOc1ccccc1/C=N/Nc1ccccc1[N+](=O)[O-],?,?,?,?,-30%,7%
CC(=O)c1cccc(NC(=S)NNC(=O)c2ccco2)c1,8%,35µM*,3%,5%,33%,7%
O=S(=O)(Nc1ccc2c(c1)nc1n2CCN(Cc2ccccc2)C1)c1ccc(F)cc1,-2%,?,89µM*,-32%,48%,16%
CCOC(=O)N1CCN(S(=O)(=O)c2ccc(C)cc2)CC1,·,12%,-8%,-19%,30%,12%
Cc1ccccc1-n1c(-c2ccncc2)n[nH]c1=S,·,?,14µM*,-36%,21%,?
Cc1ccc(CNC(=O)Cn2cc3c(n2)-c2c(oc(C(=O)N4CCOCC4)c2C)CC3)cc1,·,-5%[59 µM],-12%,?,33%,·
CCN1C(=O)S/C(=C/c2ccc(Sc3nc4ccccc4[nH]3)o2)C1=O,-8%,11µM*,-24%,-2%,18%,12%
S=C(Nc1cccc(Cl)c1Cl)N1CCC2(CC1)OCCO2,-1%,-15%,-12%,-14%,28%,6%
CC(C)Oc1ccc(C(=O)N(Cc2ccco2)c2ccccn2)cc1,·,3%[59 µM],-14%,-22%,36%,·
O=C(Nc1ccc(N2CCN(C(=O)c3ccccc3)CC2)c(Cl)c1)c1ccc(Br)o1,-10%,45µM*,-25%,-35%,33%,6%
Cc1ccc(C)c(-n2c(-c3ccncc3)n[nH]c2=S)c1,·,16µM*,11µM*,-20%,27%,1%
Cc1cc(C)n(-c2nc(Nc3ccccc3)nc(-n3nc(C)cc3C)n2)n1,-5%,?,?,79µM*,25%,8%
CSc1ccc(CNC(=O)Cn2ccc3cc(S(=O)(=O)N4CCCC4)ccc32)cc1,·,-17%[59 µM],-17%,-16%,40%,·
COc1ccc(NC(=O)Cn2cnc3ccccc3c2=O)cc1OC,5%,·,-4%,-10%,28%,10%
CCC(C)C(CO)NCCCn1cnc(C(=O)Nc2ccc(C)c(C)c2)n1 (stereo not drawn),·,·,-9%,·,70%,·
CCc1nn(CC(=O)NCCCN2CCOCC2)c(=O)c2cc3cc(F)ccc3n12,·,50µM*,-1%,-11%[57.1 µM],66%,4%
COc1ccc(N2CCN(c3ncnc4sc(C(=O)NCC5CCCO5)c(C)c34)CC2)cc1 (stereo not drawn),·,40µM*,?,-22%,-19%,10%
CC(C)N1CCc2c(sc(NC(=O)c3cc4cc([N+](=O)[O-])ccc4s3)c2C(N)=O)C1,-21%,40µM*,?,40µM*,?,?
C#CCOCCOCCOCCNc1nc(N2CCN(C(=O)Cn3cc(CC(C)O)nn3)CC2)nc(N2CCN(C(=O)[C@H](C)n3cc(CCCN=C(N)N)nn3)CC2)n1 (stereo partly drawn),7%,7.1µM*,45µM*,79µM*,-10%,1%
O=C(Nc1cc2c(cc1C(=O)c1ccc(Br)cc1)OCCO2)c1ccc(Cl)cc1,·,17%[59 µM],-10%,2%,31%,·
O=C(Nc1nc2c(s1)CN(Cc1ccccc1)CC2)C1CCCC1,0%,45µM*,-14%,?,15%,-7%
COc1ccc(/C=N/Nc2nc(-c3ccc(C)cc3)c(NC(C)=O)s2)cc1OC,-5%,·,-33%,?,?,-10%
CN[C@@H]1[C@H](O[C@@H]2O[C@H](CO)[C@@H](N)[C@H](O)[C@@H]2O)O[C@H]2C[C@@H](N)[C@@H](O[C@H]3[C@@H](O)[C@H](O)[C@H](N)C[C@@H]3N)O[C@H]2[C@H]1O,·,43%[21.5 µM],·,·,·,11%
CC(C)C(=O)Nc1ccc(S(=O)(=O)Nc2ccccn2)cc1,-27%,-8%,-22%,16%,23%,5%
CCc1cccc(CC)c1NC(=S)/C(=C(\[O-])c1ccc(Cl)s1)[n+]1ccccc1,-10%,45µM*,?,?,-16%,-15%
COc1cc(-c2cc(N)n(S(=O)(=O)c3ccccc3)n2)cc(OC)c1OC,·,4%,-32%,5%,9%,0%
